RORg inh: qHTS for inhibitors of ROR gamma transcriptional activity | hit rate 5.4% among 310,000 | Drosophila S2 Gal4-RORgamma UAS-luciferase reporter, 20 h | Potency, µM (top dose mostly 53.6 µM), for the others: top-dose activity change, negative = inhibition, most hits filed as inhibitors | AID 2551, 2010 | Nuclear receptor ROR-gamma (Mus musculus), P51450; note: potency is the fitted concentration of half-maximal effect; nearly all actives have a fitted effect of over 60% in size
Target sequence (P51450 whole entry, looked up, the tested form may be a part): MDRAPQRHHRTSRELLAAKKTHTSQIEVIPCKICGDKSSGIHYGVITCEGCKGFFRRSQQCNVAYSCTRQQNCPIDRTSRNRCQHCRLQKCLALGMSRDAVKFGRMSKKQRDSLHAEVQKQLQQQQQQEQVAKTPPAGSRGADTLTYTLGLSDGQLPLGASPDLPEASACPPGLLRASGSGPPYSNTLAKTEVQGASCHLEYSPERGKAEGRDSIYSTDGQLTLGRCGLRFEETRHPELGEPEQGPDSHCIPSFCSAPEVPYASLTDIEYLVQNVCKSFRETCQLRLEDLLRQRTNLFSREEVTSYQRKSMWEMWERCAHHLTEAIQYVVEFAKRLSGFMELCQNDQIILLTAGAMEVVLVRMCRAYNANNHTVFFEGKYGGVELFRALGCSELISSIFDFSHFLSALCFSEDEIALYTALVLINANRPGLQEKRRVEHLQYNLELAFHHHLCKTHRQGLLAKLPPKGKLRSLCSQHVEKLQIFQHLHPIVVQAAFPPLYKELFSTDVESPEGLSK
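Read-out: Photinus luciferase luminescence; inhibitors lower reporter signal. Insect Schneider cells with Gal4-ROR gamma fusion under metallothionein promoter, UAS reporter; 700 uM final copper sulfate induction, 20 hr, ambient temperature.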
ELG1 repair inh: qHTS screen for small molecules that inhibit ELG1-dependent DNA repair in human embryonic kidney (HEK293T) cells expressing luciferase-tagged ELG1; HEK293T ELG1-luciferase reporter, luminescence, 16 h; DNA damage induced by 5-fluorouridine; Potency, µM (series often up to 46.1 µM), without a hit: at the top dose activity change, negative = inhibition, usual class: inhibitors; hit rate 2.3% among 330,000; AID 504467, 2011; note: potency is the fitted concentration of half-maximal effect; nearly all actives have a fitted effect of over 55% in size
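Overnight (16 hr) co-exposure of 2,000 cells/well to 5-fluorouridine and compound at 37 °C preceded detection. Luciferase was quantified via ONE-Glo luminescence; loss of signal denotes inhibition.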
DT40 TDP1 CPT: qHTS for Inhibitors of human tyrosyl-DNA phosphodiesterase 1 (TDP1): qHTS in cells in presence of CPT; chicken DT40 Tdp1-/-;hTDP1 cells + 20 nM CPT, ATP luminescence, 48 h; Potency, µM (highest dose often 46.2 µM), for the others: at the top dose activity change, negative = growth inhibition, most hits filed as inhibitors; hit rate 12% among 420,000; AID 686979, 2013; note: potency is the fitted concentration of half-maximal effect; nearly all actives have a fitted effect of over 55% in size
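Chicken DT40 Tdp1-/- cells complemented with human TDP1, 400 cells/well, exposed to compounds plus 20 nM camptothecin for at least 48 h at 37 C; viability read as ATP content by CellTiter-Glo luminescence.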
Gal4-VP16 FLuc: VP16 counterscreen qHTS for inhibitors of ROR gamma transcriptional activity | Drosophila S2 Gal4-VP16 UAS-luciferase, luminescence, 20 h | hit rate 3.5% among 310,000 | AID 2546, 2010 | Potency, µM (top dose mostly 53.6 µM), for inactives: at the top dose activity, negative = inhibition, hits mostly inhibitors;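 note: Gal4-VP16 expression switched on by copper sulfate through the metallothionein promoter; potency is the fitted concentration of half-maximal effect; nearly all actives have a fitted effect of over 50% in size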
IL-1B inflam inh: qHTS for Inhibitors of Inflammasome Signaling: IL-1-beta AlphaLISA Primary Screen | AID 743279, 2014 | hit rate 4.7% among 360,000 | activity change, % at 57.5 µM | THP-1 LPS/ATP IL-1B secretion, AlphaLISA, 16 h; stronger effect = lower value; in the data active = activity change below about -50%; inconclusive = mostly about -30% to -49%
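THP-1 cells pretreated 1 hr with compounds (up to 57.5 uM final), then stimulated with LPS (250 ng/mL final) plus ATP (1.25 mM final); secreted IL-1B measured by AlphaLISA after 16 hr, decreased signal indicating inhibition.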
DT40 TDP1 no CPT: qHTS for Inhibitors of human tyrosyl-DNA phosphodiesterase 1 (TDP1): qHTS in cells in absence of CPT; hit rate 15% among 420,000; DT40 Tdp1-/- hTDP1 cells, no CPT, ATP luminescence, 48 h; Potency, µM (series often up to 46.2 µM), for inactives: top-dose activity change, negative = growth inhibition, hits mostly inhibitors; note: potency is the fitted concentration of half-maximal effect; nearly all actives have a fitted effect of over 55% in size
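A cellular qHTS used chicken DT40 cells lacking endogenous Tdp1 but carrying stably transfected human TDP1. Compounds were applied without camptothecin, and cell growth kinetics were judged by ATP-dependent luminescence after ≥48 hr.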
The depositor's hits bear a star. Shown are actives, neighbours in structure and some others; about 21% of the full set was active somewhere. Unless noted, calls come from the whole dose curve; as a rule, active = well fitted curve in the direction sought with a large enough effect; inconclusive = small, poorly fitted or top-dose-only effect, or another doubt; inactive = no such curve, though single readings can be large; an effect the other way counts as inactive or inconclusive. % is set by controls: 0 for no effect and ±100 for the full control effect.

For CCC1=NN(C(=O)CCc2ccccc2)C(O)(C(F)(F)F)C1 (stereo unspecified) the results were RORg inh 12.6µM*, ELG1 repair inh 1.0%, DT40 TDP1 CPT 1.1%, Gal4-VP16 FLuc inconclusive, IL-1B inflam inh 0.0 and DT40 TDP1 no CPT -15.8%.
Screening CC1(Oc2ccccc2)CCN(Cc2csc3ccccc23)C1 (stereo unspecified) returned DT40 TDP1 CPT inconclusive, IL-1B inflam inh 32.0 and DT40 TDP1 no CPT inconclusive.
`COC(=O)CSc1nc(N2CCOCC2)c2c(c1C#N)CC(C)(C)OC2` gave RORg inh 1.7%, ELG1 repair inh inconclusive, DT40 TDP1 CPT -0.3%, Gal4-VP16 FLuc -9.7%, IL-1B inflam inh 17.5 and DT40 TDP1 no CPT -24.6%.
Screening CC(Nc1nc(-c2ccc(Cl)cc2)cs1)c1nc2cc(Cl)c(N3CCCCC3)cc2n1CCOCCO (stereo unspecified) returned DT40 TDP1 CPT 16.4µM*, IL-1B inflam inh -28.9 and DT40 TDP1 no CPT 14.6µM*.
Cc1cccnc1CN1CCN(Cc2nc(Cc3cccc(F)c3)no2)CC1 was read as RORg inh 12.6µM*, ELG1 repair inh inconclusive, DT40 TDP1 CPT -5.7%, Gal4-VP16 FLuc -3.3%, IL-1B inflam inh 20.6 and DT40 TDP1 no CPT 4.0%.
For CCOC(=O)[C@@H]1[C@H]2COc3ccccc3[C@H]2N2C(=O)N(c3cccc(Cl)c3)C(=O)[C@]12C the results were ELG1 repair inh -3.4%, DT40 TDP1 CPT inconclusive, IL-1B inflam inh -11.6 and DT40 TDP1 no CPT -10.2%.
